The panel holds about 83,000 compounds, 20% with a hit somewhere; the sample as a whole holds those more often.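 For each line, cells grew in 96-well plates with the test compound present at a single concentration for 48 hours.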 Unmarked numbers belong to inactive results. The source made the active and inactive calls. The calls were made as follows: active = growth percent below 10; inactive = the rest.
test system: RXF 393 renal; assay: NCI-60 one-dose screen, 48 h (100 = growth as untreated, 0 = no growth, -100 = all killed); conditions: 10 µM

Row | SMILES | growth
1 | COc1cc2c3c(n([C@@H]4CCOC4)c(=O)c2cc1OC)-c1cc2c(cc1C3=O)OCO2 | 52.4%
2 | CCOC(=O)c1sc2ncnc(Nc3ccc4c(cnn4C(=O)Nc4ccc(C)c(Cl)c4)c3)c2c1C | 99.3%
3 | CN1C(C(=O)Nc2ccccn2)=C(O)c2sc(Cl)cc2S1(=O)=O | 111%
4 | CCCN1CN2C(=O)N3CN(CCC)CN4C(=S)N(C1)C2C34 (centres undefined) | 132%
5 | COc1ccc(-c2cc(-c3cc(OC)ccc3OC)nc(N)c2C#N)cc1 | 70.5%
6 | c1cncc(-c2csc(-c3c[nH]c4ccccc34)n2)c1 | 111%
7 | c1cnc2[nH]cc(-c3nc(-c4ccsc4)cs3)c2c1 | 98.3%
8 | COc1ccc(-c2nn(-c3cccc(Cl)c3)cc2C=C(C#N)C#N)cc1 | -5.72% (active)
9 | CCOC(=O)c1sc2ncnc(Nc3ccc4c(cnn4C(=O)Nc4ccccc4)c3)c2c1C | 55.4%
10 | CCCCCC(=O)O[C@]1(C(C)=O)CCC2C3CCC4=CC(=O)CC[C@]4(C)C3CC[C@@]21C (some centres undefined) | 53.2%
11 | CCn1cc(CNc2ccc(C(=O)Nc3ccc4ccccc4c3)cc2)c(C)n1 | 86%
12 | O=c1[nH]c(=O)n(C2C[C@H](O)[C@@H](CO)O2)cc1C(F)(F)F (some centres undefined) | 116%

test system: SF-268 CNS; assay: as above; conditions: 10 µM

Row | SMILES | growth
13 | Cc1c2c[n+](C(C)C)ccc2c(C)c2c1[nH]c1ccccc12 | 15.3%
14 | Cc1ccc(-n2c(C)nn3c(=O)c4c5c(sc4nc23)CN(C)CC5)cc1 | 94.1%
15 | CCCCCCCCCCCCCCCCCC[n+]1ccc2c(C)c3c(c(C)c2c1)c1cc(O)ccc1n3CC | 4.77% (active)
16 | Cc1c2cnccc2c(C)c2c1c1cc(O)ccc1n2C(C)C | 9.03% (active)
17 | COc1ccc(C(=O)CSc2nc(-c3cc(OC)ccc3OC)cc(-c3ccc(OC)cc3)c2C#N)cc1 | 90%
18 | CCn1c2ccc(O)cc2c2c(C)c3c[n+](C)ccc3c(C)c21 | -10.1% (active)
19 | Cc1ccccc1N1C(=O)c2cc(S(N)(=O)=O)c(Cl)cc2NC1C (centres undefined) | 106%
20 | N#Cc1c(-c2ccc(Cl)cc2)cc(-c2cc(O)ccc2O)nc1N | 31.9%
21 | CN1CCc2c(sc3nc4n(-c5ccc(Cl)cc5)c(=O)[nH]n4c(=O)c23)C1 | 106%
22 | Cn1c2ccccc2c2c3[nH][nH]c(=O)c3c3c4ccccc4[nH]c3c21 | 25%
23 | O=C1c2c(c3c4ccccc4n(CCCCCCN4CCOCC4)c3c3[nH]c4ccccc4c23)C(=O)N1O | 92.9%
24 | Nc1ccccc1NC(=O)c1ccc(CCCC(=O)Nc2ccc(C3CC3N)cc2)cc1 (centres undefined) | 32.6%
25 | Nc1nc(-c2cccnc2)nc2c1sc(=S)n2-c1ccccc1 | 96%
26 | Nc1cc(-c2ccncc2)c[nH]c1=O | 103%
27 | COc1cc2c3c(n([C@H]4CCOC4)c(=O)c2cc1OC)-c1cc2c(cc1C3=O)OCO2 | 31.7%
28 | C=C/C(C)=C/C[C@]1(C)[C@H](C)[C@@H](OC(=O)CCC)[C@H](O)[C@@]23C(=C[C@H](OC)C[C@@H]12)[C@@H](OC(=O)CCC)O[C@H]3OC(C)=O | -8.13% (active)
29 | Fc1ccc2[nH]cc(-c3nc(-c4ccsc4)cs3)c2c1 | 99.8%
30 | CN1CCc2c(sc3nc4n(-c5ccc(Cl)cc5)cnn4c(=O)c23)C1 | 95.6%
31 | O=C(CCCNC(=O)c1nc(-c2ccccc2)n(-c2ccccc2)n1)NO | 105%
32 | Nc1ccc(-c2cccs2)cc1NC(=O)c1ccc(CCCC(=O)Nc2ccc(C3CC3N)cc2)cc1 (centres undefined) | 104%
33 | CCOC(=O)c1sc2ncnc(Nc3ccc(NC(=O)Nc4ccc(Cl)cc4)cc3)c2c1C | 72.1%
34 | CCNc1nc(C(F)(F)F)nc2c1sc(=S)n2-c1ccccc1 | 105%
35 | COc1ccc([C@H]2[C@H](C(=O)Nc3cccnc3)c3ccccc3C(=O)N2c2ccccc2)cc1 | 93.9%
36 | O=C(CCCCNC(=O)c1nc(-c2ccccc2)n(-c2ccccc2)n1)NO | 90.1%
37 | COc1cc(CNC(=O)C2CSC3(C)c4ccccc4C(=O)N23)cc(OC)c1OC (centres undefined) | 101%
38 | COc1cc2c3c(n(C4CCNCC4)c(=O)c2cc1OC)-c1cc2c(cc1C3=O)OCO2 | -60% (active)
39 | C[C@@H](O)[C@H]1C(=O)N2C(C(=O)O)=C(SC3CN[C@H](C(=O)N(C)C)C3)[C@H](C)[C@H]12 (some centres undefined) | 105%

From PubChem BioAssay (NCI)
